Drawing on PubChem BioAssay AID2796 (The Scripps Research Institute Molecular Screening Center, 2010), this text covers activation for 61 compounds.

In all, about 320,000 compounds went through this assay and about 8,000 (2.5%) were called active. Shown is part of a subset that was picked to be rich in actives. Unmarked numbers belong to inactive results. No stated cut-off is given here; in the data, active means activation above about 47%; inactive means the rest.

Sequence of Aryl hydrocarbon receptor (Homo sapiens) (P35869 whole entry, looked up): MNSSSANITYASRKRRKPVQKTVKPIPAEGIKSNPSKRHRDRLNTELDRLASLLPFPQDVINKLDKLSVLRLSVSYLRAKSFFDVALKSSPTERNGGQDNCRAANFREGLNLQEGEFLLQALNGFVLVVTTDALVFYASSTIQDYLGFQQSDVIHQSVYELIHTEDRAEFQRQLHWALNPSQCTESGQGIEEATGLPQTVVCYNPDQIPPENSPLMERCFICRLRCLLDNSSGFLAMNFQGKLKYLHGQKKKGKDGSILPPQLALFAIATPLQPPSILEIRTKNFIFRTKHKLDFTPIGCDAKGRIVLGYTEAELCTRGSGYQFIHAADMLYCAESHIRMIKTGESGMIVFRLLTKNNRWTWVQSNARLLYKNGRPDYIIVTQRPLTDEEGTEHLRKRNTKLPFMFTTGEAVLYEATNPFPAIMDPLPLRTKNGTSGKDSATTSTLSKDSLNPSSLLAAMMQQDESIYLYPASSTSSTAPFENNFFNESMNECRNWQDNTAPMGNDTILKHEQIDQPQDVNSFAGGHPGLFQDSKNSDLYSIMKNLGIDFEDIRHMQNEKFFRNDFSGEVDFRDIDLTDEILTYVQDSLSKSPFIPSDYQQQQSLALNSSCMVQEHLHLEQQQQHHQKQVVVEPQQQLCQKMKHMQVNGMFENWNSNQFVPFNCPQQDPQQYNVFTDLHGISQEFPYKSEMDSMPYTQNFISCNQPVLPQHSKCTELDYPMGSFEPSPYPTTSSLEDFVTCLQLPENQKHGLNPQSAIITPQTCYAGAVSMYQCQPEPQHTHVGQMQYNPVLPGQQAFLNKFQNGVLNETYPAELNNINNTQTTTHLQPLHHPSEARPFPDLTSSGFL

This experiment concerns the target Aryl hydrocarbon receptor (Homo sapiens) (UniProt P35869). In words: AHR activators, primary screen, cell-based, luminescence, luciferase reporter, human (AID 2796).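 Further: 0% = vehicle wells and 100% = reference agonist.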 To be noted: AHR-responsive luciferase reporter cells, at 5 µM, stronger effect = higher value. In general terms: In a reporter assay the amount or activity of a reporter protein is the signal.
For `Cc1ccc2nc(-c3ccc(NC(=O)c4cccnc4)cc3)oc2c1`, the activation is -9.23%.
Turning to `O=S(=O)(c1ccc(Br)cc1)c1nc(-c2ccccc2)oc1N1CCOCC1`, the activation is 3.81%.
Regarding `O=C(COC(=O)c1n[nH]c2ccccc12)Nc1ccccc1Br`, the activation is 53.9% (active).
`O=C(CCCOc1ccccc1)NCc1ccco1`: the activation was 1.62%.
Turning to `CC(=O)n1cc([C@H]2C=C(C(=O)N3CCOCC3)O[C@@H](OCc3ccc(CO)cc3)C2)c2ccccc21`, the activation is 3.74%.
Regarding `Cc1cc(C)nc(SCc2cn3c(C)cc(C)nc3n2)n1`, the activation is 7.09%.
Regarding `CCNC(=S)N1CCC(c2nc3cc(C)c(C)cc3[nH]2)CC1`, the activation was 84.9% (active).
For `O=S(=O)(Nc1ccc(O)c2ccccc12)c1ccc(OC(F)(F)F)cc1`, the activation was 33.7%.
For `COc1ccc(/C=N/n2c(C)cc(C)cc2=O)cc1`, the activation was -0.2%.
As for `O=C(N/N=C/c1cccc(Br)c1)c1ccc(N2CCCC2=O)cc1`, the activation is -0.14%.
On to `Fc1ccc(Nc2nnns2)cc1`, for which the activation is -0.19%.
`CCN(CC)P(=O)(C(NC(=O)OC)C(F)(F)C(F)(F)C(F)(F)C(F)F)N(CC)CC` (stereo unspecified): the activation was -0.37%.
Turning to `COc1cc(C(=O)NCc2nnc(SCC(=O)Nc3nc4ccc(C)cc4s3)o2)cc(OC)c1OC`, the activation is -5.66%.
Turning to `O=C(NC1CCCC1)C(c1c(F)cccc1Cl)N(C(=O)c1csnn1)C1CC1` (stereo unspecified), the activation was 1.3%.
As for `CC(=O)NCCc1nc2cc(NC(=O)c3ccccc3)ccc2n1C`, the activation is 5.94%.
To `COc1cccc(CNS(=O)(=O)c2ccc3c(c2)N(C(C)=O)CCS3)c1` belongs 7.96%.
As for `CCOc1ccc(Nc2oc(Cc3ccccc3)nc2C#N)cc1`, the activation was 58.1% (active).
For `Cc1occc(=O)c1OCc1c(Cl)cccc1Cl`, the activation is 2.86%.
To `Cc1nc(NC(=O)c2cccc(Cl)c2)sc1-c1csc(Nc2cccc(Cl)c2)n1` belongs 85.8% (active); to `Nc1nnnn1/N=C/c1cccc(Br)c1`, 0.74%.
For the compound `CCN1CCN(C(=O)c2cc3cc4ccc(OC)cc4nc3s2)CC1`, the activation was 2.17%.
As for `Cc1ccccc1CN1CCC(C(=O)Nc2ccc(Oc3cccnc3)cc2)CC1`, the activation was 1.47%.
With `CCn1c(=O)c(C(=O)NCc2ccc3c(c2)OCO3)c(O)c2ccccc21`, the activation is 1.55%.
Turning to `CN(C)c1ccnc2sc(C(=O)c3ccccc3)c(N)c12`, the activation was 15.9%.
Regarding `O=C(Nc1cccc([N+](=O)[O-])c1)c1ccc2c(c1)OCO2`, the activation is 14.3%.
Consider `CSc1ccc(/C=N/NC(=O)c2cccc(Cl)c2)cc1`, for which the activation is 13.9%.
For `Cc1c(NC(=O)c2cc(-c3ccc(Br)cc3)on2)c(=O)n(-c2ccccc2)n1C`, the activation was -3.47%.
In the case of `COc1cccc(-c2cc(C(=O)N3CCN(c4ccccc4OC)CC3)no2)c1`, the activation is 2.67%.
Turning to `CC(Sc1nc2cc(Cl)ccc2s1)C(=O)Nc1ccc2c(c1)OCO2` (stereo unspecified), the activation is 65.3% (active).
Take `CCCCCCC(=O)Nc1nc(C)c(-c2csc(Nc3cc(Cl)ccc3OC)n2)s1`: the activation is 40.2%.
Consider `COc1ccccc1N1CCN(C(=O)Cn2nnc(-c3cccs3)n2)CC1`, for which the activation was 4.18%.
Regarding `O=C(Nc1ccc(-c2csc(Nc3cccc(C(F)(F)F)c3)n2)cc1)c1cccc(C(F)(F)F)c1`, the activation was 114% (active).
The result for `COc1ccc(N(CC(=O)NC2CCCCC2)C(=O)CNC(=O)c2ccco2)c(OC)c1` reads 0.47%; that for `Cc1cccc(N(C(=O)Cn2nnc(-c3ccc(C)o3)n2)C(C(=O)NC2CCCC2)c2ccncc2)c1` (stereo unspecified), -1.02%.
Turning to `COc1ccc(NC(=O)c2cnc(NS(=O)(=O)c3ccccc3)nc2)cc1`, the activation was -2.22%.
For `CC1CCN(c2ccc([N+](=O)[O-])c(SCCO)c2)CC1`, the activation is 13.1%.
`COC(=O)C1=C(N)Oc2c(oc(CO)cc2=O)C1c1c(F)cccc1Cl` (stereo unspecified): the activation was -0.25%.
Take `CN(C)c1ccc(/C=N/Nc2cc(N3CCOCC3)nc(N3CCOCC3)n2)cc1`: the activation is 7.92%.
As to `O=C(COC(=O)c1cccnc1Cl)NC(=O)NC1CCCCC1`, the activation is -1.66%.
For `O=C(CCNS(=O)(=O)c1ccccc1C(F)(F)F)NCc1ccc2c(c1)OCO2`, the activation is 4.67%.
As for `COC(=O)Cc1ccc(OCC(=O)Nc2ccc(OC(F)(F)F)cc2)cc1`, the activation is 1.97%.
For `C=CCn1c(SCC(=O)Nc2ccc(NC(C)=O)cc2)nc2sc(C)c(C)c2c1=O`, the activation was 0.33%.
As for `Cn1nc(-c2ccccc2)c(-c2nc(-c3ccc(Cl)cc3)no2)c1Cl`, the activation is -1.35%.
To `C=CCc1cccc2cc(C(=O)Nc3ccc(NC(C)=O)cc3)c(=O)oc12` belongs 16.9%.
As to `CC(C)OC(=O)Cn1nc(C(F)(F)F)c2c1CCCC2`, the activation is -2.63%.
For the compound `CC(C)CC1NC(=O)c2cc(Cl)ccc2-n2c1nc1ccccc1c2=O` (stereo unspecified), the activation was 20.2%.
The result for `Cc1ccc(Nc2nc(CSc3nnnn3-c3ccccc3)cc(=O)[nH]2)cc1` reads 73.4% (active); that for `O=c1c(/C=N/O)coc2ccc(Cl)cc12`, -0.55%.
On to `O=C1NC(c2ccccc2)CCC1(Cl)Cl` (stereo unspecified), for which the activation was 0.32%.
To `CCOc1cccc(C(=O)Nc2nnc(-c3cccs3)s2)c1` belongs 37.1%; to `O=c1c2ccccc2c(-c2ccccc2)nn1-c1ccccn1`, 0.2%.
To `C/C(=N\NC(=O)c1cccnc1)c1ccc(-n2ccnc2)cc1` belongs 94.3% (active); to `Cc1ccc(NC(=O)c2cc3ccccc3o2)cc1`, 25.5%.
As for `O=C(NCCCn1ccnc1)c1cc(-c2ccccc2)on1`, the activation was 168% (active).
On to `Cc1ccc(OCc2n[nH]c(=S)n2-c2ccccc2)cc1`, for which the activation was 2.23%.
To `CC(=O)Nc1ccc(-c2nc3ccccc3o2)cc1` belongs 80.5% (active).
On to `CCOC(OCC)c1ccc(/C=C\c2nccc(N)n2)cc1`, for which the activation was 2.83%.
`CC[C@@]12C(=O)N(c3ccccc3)C(=O)N1[C@H](c1ccc(Br)cc1)[C@@H]1C(=O)N(C(C)(C)C)C(=O)[C@@H]12`: the activation is -0.76%.
In the case of `COc1ccc(N(CC(=O)NCc2ccc(F)cc2)C(=O)CCC(=O)Nc2nccs2)cc1`, the activation was 0.66%.
Take `Cc1[nH]n(C(N)=S)c(=O)c1N=Nc1ccc(Cl)cc1Cl`: the activation is 55.6% (active).
For `COc1cccc(C(=O)Nc2nnc(S(=O)(=O)N3CCCCC3)s2)c1`, the activation is 9.59%.
